These results are taken from PubChem BioAssay (NCATS).

Test [1] has as its target Cytochrome P450 2D6 (Homo sapiens) (UniProt P10635). The experiment in a line: Cytochrome P450 family 2 subfamily D member 6 (CYP2D6) small molecule antagonists: luciferase biochemical (cell-free) qHTS assay (AID 1645840; active = well fitted curve in the direction sought with a large enough effect in the repeat runs; an effect the other way counts as inactive or inconclusive; note: nearly all actives have a fitted effect of over 55% in size; note: potency is the fitted concentration of half-maximal effect; for activity change, negative = inhibition: % is set by controls: 0 for no effect and ±100 for the full control effect). To be noted: P450-Glo CYP2D6 enzyme, luciferin luminescence, 1 h; series mostly up to 57.4 µM. The procedure, abridged:
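P450-Glo luminescent screen: recombinant CYP2D6 enzyme–proluciferin substrate mix preincubated with compound 10 min at room temperature, then NADPH regeneration added for 1 h at room temperature. Detection reagent added for 20 min; luciferin light read as relative luminescence units.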

Test [2] deals with Papain (Carica papaya) (UniProt P00784). The experiment in a line: Primary qHTS assay for inhibitors of the protease papain (AID 1645873). For activity change, negative = inhibition: % is set by controls: 0 for no effect and ±100 for the full control effect.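 Note: papain turnover of Z-FR-AMC read as the AMC fluorescence gain over 10 min.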 Note: potency is the fitted concentration of half-maximal effect. To be noted: papain Z-FR-AMC cleavage, AMC fluorescence; series mostly up to 49.8 µM.
Test [3] is described as follows: Primary qHTS for inhibitors of nuclear receptor binding SET domain protein 2 (NSD2) in an isogenic RCH-ACV NSD2 p.E1099K mutant (9B) (AID 1645876). Note: nearly all actives have a fitted effect of over 70% in size. Note: potency is the fitted concentration of half-maximal effect. To be noted: RCH-ACV NSD2 E1099K (9B) viability, CellTiter-Glo, 72 h; series mostly up to 44.9 µM.
A short description of test [4]: Primary qHTS for inhibitors of nuclear receptor binding SET domain protein 2 (NSD2) in an RCH-ACV wild type WT cells (2C) (AID 1645877). Note: nearly all actives have a fitted effect of over 70% in size. Note: potency is the fitted concentration of half-maximal effect. The conditions noted are these: RCH-ACV (leukaemia line) NSD2 WT (2C) viability, CellTiter-Glo, 72 h; series mostly up to 44.9 µM. For orientation: In qHTS, concentration-response curves come from the screen itself.
The target in test [5] is Catechol O-methyltransferase (Homo sapiens) (UniProt P21964). The experiment in a line: Confirmatory Screen for Target Class Profiling of Small Molecule Inhibitors of Methyltransferases (AID 1745852). For activity change, negative = inhibition: % is set by controls: 0 for no effect and ±100 for the full control effect. To be noted: MTase-Glo luminescence, SAH detection, recombinant enzyme; measured here: COMT max response; stronger effect = lower value.
Test [6] deals with Guanidinoacetate N-methyltransferase (Homo sapiens) (UniProt Q14353). The test is described as above. The conditions noted are these: MTase-Glo luminescence, SAH detection, recombinant enzyme; at 57.3 µM (top of the series).
Test [7] deals with Nicotinamide N-methyltransferase (Homo sapiens) (UniProt P40261). The test is described as above. The conditions noted are these: MTase-Glo luminescence, SAH detection, recombinant enzyme; measured here: NNMT max response; stronger effect = lower value.
Test [8] deals with Phenylethanolamine N-methyltransferase (Homo sapiens) (UniProt P11086). The description is as above. The conditions noted are these: MTase-Glo luminescence, SAH detection, recombinant enzyme; measured here: PNMT max response; stronger effect = lower value.
Test [9] deals with Cytochrome P450 2C9 (Homo sapiens) (UniProt P11712). Nature of the test: Cytochrome P450 family 2 subfamily C member 9 (CYP2C9) small molecule antagonists: luciferase biochemical (cell-free) qHTS assay (AID 1645842; active = well fitted curve in the direction sought with a large enough effect in the repeat runs; an effect the other way counts as inactive or inconclusive; note: % is set by controls: 0 for no effect and ±100 for the full control effect; nearly all actives have a fitted effect of over 55% in size). To be noted: P450-Glo CYP2C9 enzyme assay, luciferin luminescence; series mostly up to 57.4 µM. The procedure, abridged: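 Luminescence, after 20 min with luciferin detection reagent, reflected CYP2C9 turnover during a 1 h NADPH-driven reaction at 37C. Enzyme-substrate mix contained 0.4% bovine serum albumin and was preincubated with compound 10 min at room temperature.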

Test [10] is described as follows: NCATS anti-infectives library activity on HEK293 viability as a counter-qHTS vs the C. elegans viability qHTS (AID 1745854).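 Note: HEK293 cells exposed to compounds for 24 hr before the viability read; % is set by controls: 0 for no effect and ±100 for the full control effect.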 The conditions noted are these: HEK293 viability counter-screen; series mostly up to 41.8 µM. The procedure, abridged:
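Compounds were acoustically plated (several concentrations, 1:5, final up to 41.7 uM), then 1500 HEK293 cells added per well and incubated 24 hr at 37C, 5% CO2. CellTiter-Glo was added and luminescence read after 10 min.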

A short description of test [11]: Viability counterscreen for antagonist of constitutive androstane receptor (CAR) against the NCATS DSHEA and TCM libraries (AID 1794837).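 Note: compound exposure lasted 24 h before viability reading; 0% is about no effect.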 To be noted: CAR reporter cell line viability counterscreen, qHTS; series mostly up to 40 µM. The procedure, abridged:
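Viability was measured by CellTiter-Fluor fluorescence (405/540 nm, 1 hr) in HepG2-CYP2B6-hCAR cells. Cells were co-treated 24 hr with 48 uM CITCO (final), antagonist mode, and test substances.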
In general terms: A counterscreen serves to expose hits that act by an unwanted route or on another target.

Test [12] is described as follows: Viability counterscreen for agonist of constitutive androstane receptor (CAR) against the NCATS DSHEA and TCM libraries (AID 1794838).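 Note: cells exposed to compound for 24 h; 0% is about no effect.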 To be noted: HepG2 cell viability counterscreen, CAR agonist assay, co-treated with 0.75 µM CAR antagonist; series mostly up to 40 µM. The procedure, abridged: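 Cell viability, from CellTiter-Fluor fluorescence (405/540 nm), was scored after a 24 h, 37C exposure of HepG2 cells carrying CYP2B6 reporter and hCAR to test substances in presence of 0.75 uM PK11195.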

Test [13] in a line: NCATS anti-infectives library activity on the primary C. elegans qHTS viability assay (AID 1745855; calls by dose curve). To be noted: C. elegans worm area imaging, day 7; at 41.8 µM (top of the series). Summed up:
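Viability read-out is GFP fluorescence of PE254-GFP-FLuc C. elegans, measured by laser cytometry (488 nm) at day 0, 3 and 7. Ten L1 worms per well were incubated 7 days at 21 °C with compounds and bacterial capsules in S medium.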

Values joined by “and” are separate entries in the source; they are usually repeats but may differ in a detail not shown here. Identical values can stand only once. Records with an inconclusive call do not appear. Active and inactive are the calls of the source. Unless noted, calls come from the whole dose curve; as a rule, active = well fitted curve in the direction sought with a large enough effect; inconclusive = small, poorly fitted or top-dose-only effect, or another doubt; inactive = no such curve, though single readings can be large; an effect the other way counts as inactive or inconclusive.

Chain of Papain (Carica papaya) (P00784 whole entry, looked up, the tested form may be a part): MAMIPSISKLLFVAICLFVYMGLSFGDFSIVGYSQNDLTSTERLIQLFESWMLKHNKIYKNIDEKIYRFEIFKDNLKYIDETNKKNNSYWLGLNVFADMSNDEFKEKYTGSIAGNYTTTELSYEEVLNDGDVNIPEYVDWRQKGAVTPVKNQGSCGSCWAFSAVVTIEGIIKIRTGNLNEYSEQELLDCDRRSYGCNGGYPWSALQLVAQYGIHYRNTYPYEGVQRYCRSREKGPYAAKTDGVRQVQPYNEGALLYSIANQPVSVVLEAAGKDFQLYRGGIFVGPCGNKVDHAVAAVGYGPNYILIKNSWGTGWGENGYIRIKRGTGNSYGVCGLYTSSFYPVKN
Chain of Cytochrome P450 2C9 (Homo sapiens) (P11712 whole entry, looked up): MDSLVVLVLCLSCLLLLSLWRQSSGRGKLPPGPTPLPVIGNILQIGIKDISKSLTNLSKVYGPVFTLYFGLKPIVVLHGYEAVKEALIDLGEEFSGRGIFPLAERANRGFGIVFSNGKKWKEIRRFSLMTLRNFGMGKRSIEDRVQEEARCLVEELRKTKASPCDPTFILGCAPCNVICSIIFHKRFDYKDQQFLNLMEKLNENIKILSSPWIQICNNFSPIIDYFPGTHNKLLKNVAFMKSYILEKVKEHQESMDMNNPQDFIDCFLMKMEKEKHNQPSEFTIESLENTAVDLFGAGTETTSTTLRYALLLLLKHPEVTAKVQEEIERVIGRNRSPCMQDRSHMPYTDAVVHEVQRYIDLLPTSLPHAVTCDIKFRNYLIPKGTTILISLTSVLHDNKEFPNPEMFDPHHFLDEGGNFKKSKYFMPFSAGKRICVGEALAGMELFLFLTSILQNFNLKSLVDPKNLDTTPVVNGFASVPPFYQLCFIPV
Chain of Cytochrome P450 2D6 (Homo sapiens) (P10635 whole entry, looked up): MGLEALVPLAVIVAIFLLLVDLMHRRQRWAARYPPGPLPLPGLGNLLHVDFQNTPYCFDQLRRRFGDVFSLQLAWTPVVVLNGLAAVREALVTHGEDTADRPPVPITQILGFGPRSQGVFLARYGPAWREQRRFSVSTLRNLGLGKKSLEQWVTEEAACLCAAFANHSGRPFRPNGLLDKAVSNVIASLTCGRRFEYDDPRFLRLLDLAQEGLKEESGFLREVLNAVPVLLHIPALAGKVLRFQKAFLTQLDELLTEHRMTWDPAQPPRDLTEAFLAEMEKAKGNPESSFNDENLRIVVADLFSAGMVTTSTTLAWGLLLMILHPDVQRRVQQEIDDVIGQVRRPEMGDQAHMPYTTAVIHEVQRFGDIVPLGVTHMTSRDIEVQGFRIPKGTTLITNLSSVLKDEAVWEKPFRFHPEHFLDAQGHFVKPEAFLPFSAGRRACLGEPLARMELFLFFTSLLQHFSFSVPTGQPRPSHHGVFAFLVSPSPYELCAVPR
Chain of Nicotinamide N-methyltransferase (Homo sapiens) (P40261 whole entry, looked up): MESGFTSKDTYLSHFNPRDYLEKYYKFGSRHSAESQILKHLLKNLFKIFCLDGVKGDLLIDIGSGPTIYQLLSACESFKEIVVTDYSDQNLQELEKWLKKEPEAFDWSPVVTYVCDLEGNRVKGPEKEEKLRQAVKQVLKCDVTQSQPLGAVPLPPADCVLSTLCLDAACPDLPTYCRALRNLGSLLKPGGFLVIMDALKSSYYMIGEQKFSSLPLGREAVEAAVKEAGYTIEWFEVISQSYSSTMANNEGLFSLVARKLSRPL
Chain of Catechol O-methyltransferase (Homo sapiens) (P21964 whole entry, looked up): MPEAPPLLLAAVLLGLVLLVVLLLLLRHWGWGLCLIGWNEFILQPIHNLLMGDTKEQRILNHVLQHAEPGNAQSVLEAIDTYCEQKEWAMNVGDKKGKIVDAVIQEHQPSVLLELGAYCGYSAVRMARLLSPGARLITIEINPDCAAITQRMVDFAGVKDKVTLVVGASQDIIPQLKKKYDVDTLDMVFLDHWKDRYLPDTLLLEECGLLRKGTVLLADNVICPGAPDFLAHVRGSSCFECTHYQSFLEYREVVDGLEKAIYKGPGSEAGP
Chain of Phenylethanolamine N-methyltransferase (Homo sapiens) (P11086 whole entry, looked up): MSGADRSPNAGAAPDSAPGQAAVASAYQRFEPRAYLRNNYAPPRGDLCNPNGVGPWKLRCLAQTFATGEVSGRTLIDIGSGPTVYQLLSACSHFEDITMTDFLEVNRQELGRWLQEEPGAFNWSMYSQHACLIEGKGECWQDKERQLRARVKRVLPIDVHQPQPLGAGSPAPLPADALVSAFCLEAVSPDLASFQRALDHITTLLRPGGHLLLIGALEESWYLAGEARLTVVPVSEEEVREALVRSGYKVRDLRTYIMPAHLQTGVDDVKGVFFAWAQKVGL

For `Cc1cc(N)c2ccccc2[n+]1CCCCCCCCCC[n+]1c(C)cc(N)c2ccccc21`, the Potency in test [1] is 5.35 µM (active); in test [2], 15.8 µM (active); in test [3], 2.9 µM (active); in test [4], 3.25 µM (active). In addition, the activity in [5] was 2.05%; in test [7], -23.8%; in test [8], 3.98%. The activity change, negative = inhibition in test [6] is -0.381%.

Turning to `Nc1cc(=O)[nH]c(N)n1`, the Potency entry in test [1], in [2], in test [3] and in test [4] was “inactive” throughout.

Regarding `COc1ccccc1O`, the Potency entry in [1] and in [9] was “inactive” throughout. Further, in [4], the Potency is 39 µM (active).

In the case of `CNCCCC1c2ccccc2C=Cc2ccccc21`, the Potency in test [1] is 3.09 µM (active). Further, the Potency entry in test [2] was “inactive”.

Regarding `C[C@]12C[C@H](O)[C@H]3[C@@H](CCC4=CC(=O)CC[C@@]43C)[C@@H]1CC[C@@H]2C(=O)CO`, the Potency result in test [1] and in test [2] was “inactive” in each case.

Turning to `NC(=O)c1ncn([C@@H]2O[C@H](CO)[C@@H](O)[C@H]2O)n1`, the Potency result in test [1] and in test [2] was “inactive” throughout. For the same compound, in [4], the Potency is 14.8 µM (active). Also, in test [10], the outcome is “inactive”.

As for `O=c1cc(CO)occ1O`, the Potency entry in test [1], in test [9], in test [3] and in [4] was “inactive” throughout. In test [10], the outcome was “inactive”.

In the case of `O=C(O)CC(O)C(=O)O` (configuration not stated), the Potency entry in test [1], in test [9], in test [3] and in test [4] was “inactive” throughout.

As to `O=C(O)CN1C(=O)c2cccc3cccc(c23)C1=O`, the Potency result in [1], in test [9], in [3] and in test [4] was “inactive” each time.

`O=C1O[C@H](CO)[C@@H](O)[C@H](O)[C@H]1O`: the Potency result in test [1], in test [9], in test [3] and in test [4] was “inactive” in each case.

Regarding `NC(=O)N/N=C/c1ccc([N+](=O)[O-])o1`, the Potency in test [1] was 13.4 µM (active); in test [4], 24.3 µM (active). Also, the Potency entry in test [9] was “inactive”.

Turning to `Nc1nc2c(ncn2CCC(CO)CO)c(=O)[nH]1`, the Potency entry in test [1], in test [9], in [3] and in test [4] was “inactive” in each case. Also, the outcome in test [10] was “inactive”.

For the compound `NC1CCN(c2cccc(Cl)n2)CC1`, the Potency in test [1] is 1.55 µM (active). Moreover, the Potency entry in [9], in test [3] and in [4] was “inactive” each time.

On to `NCC(=O)CCC(=O)O`, for which the Potency result in test [1], in [9], in [3] and in test [4] was “inactive” in each case. Besides, the outcome in test [10] is “inactive”.

`CC(CN(C)C)CN1c2ccccc2CCc2ccccc21` (configuration not stated): the Potency in [1] is 2.88 µM (active). In addition, the Potency entry in test [2] is “inactive”.

As for `CSc1ccc2c(c1)C(N1CCN(C)CC1)Cc1ccccc1S2` (configuration not stated), the Potency was 0.55 µM (active) in [1], 23.7 µM (active) in test [3] and 15 µM (active) in test [4]. In [2], the Potency entry was “inactive”.

In the case of `CCCOC(=O)c1ccccc1`, the Potency entry in test [1], in test [9], in [3] and in test [4] was “inactive” in each case.

Turning to `C[C@@H]1CN(c2c(F)c(F)c3c(=O)c(C(=O)O)cn(C4CC4)c3c2F)C[C@H](C)N1`, the Potency result in test [1], in test [9], in test [3] and in test [4] was “inactive” each time.

In the case of `O=C1N=C(O)CN1/N=C/c1ccc(-c2ccc([N+](=O)[O-])cc2)o1`, the Potency result in test [1], in test [2], in [3] and in [4] was “inactive” in each case.

For the compound `O=C1O[C@H]([C@@H](O)CO)C(O)=C1O`, the Potency result in test [1], in test [9], in test [3] and in test [4] was “inactive” each time. The outcome in [11] and in test [12] was “inactive” throughout.

Turning to `CC[C@H]1CN2CCc3cc(OC)c(OC)cc3[C@@H]2C[C@@H]1C[C@H]1NCCc2cc(OC)c(OC)cc21`, the Potency result in test [1] and in test [2] was “inactive” throughout. Besides, the Potency was 84.1 nM (active) and 132 nM (active) in test [3]; 59.6 nM (active) and 118 nM (active) in test [4]. For the same compound, the outcome in [13] was “inactive”.

Consider `NS(=O)(=O)c1cc2c(cc1C(F)(F)F)NC(Cc1ccccc1)NS2(=O)=O` (configuration not stated), for which the Potency entry in [1], in test [9], in [3] and in test [4] was “inactive” throughout.

As to `O=c1cc[nH]c(=S)[nH]1`, the Potency result in [1] and in test [4] was “inactive” each time.
